From PubChem BioAssay AID2530 (National Center for Advancing Translational Sciences (NCATS), 2010)
Inconclusive results are not listed. A call without a number means that no potency is given here. The source made the active and inactive calls. Calls follow the shape of the dose curve; as a rule, active = well fitted inhibition curve with a large enough effect; inconclusive = small, poorly fitted or top-dose-only effect; inactive = flat fitted curve, though single readings scatter.

These molecules were tested against Luciferin 4-monooxygenase (Photuris pensylvanica) (UniProt Q27757) (assay: Secondary Assay for Luciferase (Kinase-Glo TM) Inhibition Counterscreen). Details: Kinase-Glo luciferase enzyme, luminescence; series mostly up to 58.1 µM.
How it was run: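 Inhibition was fitted with the Hill equation after normalizing luminescence to DMSO (basal) and 40 uM SIB 1757 (full inhibition). Kinase-Glo luciferase ran for 8 min at room temperature in imidazole buffer pH 7.2 with KCl, MgCl2 and 10 uM ATP.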
Potency is read from the fitted curve at half-maximal effect.

| Compound | Potency |
| --- | --- |
| O=C1CCc2cc(S(=O)(=O)NCc3ccccc3)ccc2N1 | inactive |
| O=C1CCc2cc(S(=O)(=O)Nc3ccc4ccccc4c3)ccc2N1 | inactive |
| COc1cccc(Cn2ncc3c4sc(S(C)=O)cc4n(C)c3c2=O)c1 (stereo not drawn) | inactive |
| Cn1c(-c2ccc(Br)o2)nc2ccccc21 | 10.3 µM (active) |
| O=S1(=O)N=C(Oc2cccc(Cl)c2)c2ccccc21 | inactive |
| O=C1c2ccccc2C(=O)N1c1cccc(O)c1 | inactive |
| Cc1ccc(NS(=O)(=O)c2ccc3c(c2)CCC(=O)N3)cc1C | inactive |
| O=C1c2ccccc2C(=O)N1c1ccccc1O | inactive |
| O=C1c2ccccc2-c2nnc(-c3ccccc3)cc21 | 4.11 µM (active) |
| CC(=O)N1CCc2cc(S(=O)(=O)Nc3ccc(C)c(C)c3)ccc21 | inactive |
| CCOC(=O)C(C(C)=O)c1c(Br)c(O)c(O)c2c(C(=O)c3ccc(C)cc3)coc12 (stereo not drawn) | inactive |
| Cc1nc(N/N=C/c2ccccn2)sc1C | 5.8 µM (active) |
| O=C1c2ccccc2C(=O)N1c1ccc(Cl)cc1 | inactive |
| Nc1ncnc2c1ncn2C1OC(COP(=O)(O)O)C(O)C1O (stereo not drawn) | 4.61 µM (active) |
| Cc1ccc(NS(=O)(=O)c2ccc(Cl)cc2)cc1C | inactive |
| O=S1(=O)N=C(Oc2ccccc2)c2ccccc21 | inactive |
| O=C1c2ccccc2C(=O)N1c1cccc2cnccc12 | inactive |
| O=C1CCc2cc(S(=O)(=O)Nc3cccc4ccccc34)ccc2N1 | inactive |
| Cc1ccc(NS(=O)(=O)c2cccc(C(=O)O)c2)cc1C | inactive |

| Compound | Potency |
| --- | --- |
| COc1cc(N2C(=O)C=CC2=O)c(OC)cc1Cl | inactive |
| Cc1ccccc1OC1=NS(=O)(=O)c2ccccc21 | inactive |
| COc1ccccc1NS(=O)(=O)c1ccc2c(c1)CCC(=O)N2 | inactive |
| Fc1ccc(-c2nc3n(n2)Cc2ccccc2-3)cc1 | 7.3 µM (active) |
| C[C@]12CC[C@@H]3c4cc(O)c(O)cc4CC[C@H]3[C@@H]1CC[C@@H]2O | inactive |
| c1ccc(-c2nc(-c3ccccn3)no2)cc1 | 3.66 µM (active) |
| O=S(=O)(c1ccc2c(c1)OCCO2)N1CCN(S(=O)(=O)c2c(F)cccc2F)CC1 | inactive |
| O=c1c2ccccc2cnn1-c1nc2ccccc2[nH]1 | 2.59 µM (active) |
| Cc1ccc(NC(=O)c2ccc3c(c2)CCC(=O)N3)cc1C | inactive |
| Cc1c(C(=O)NC(=S)Nc2ccc(NC(=O)c3cccs3)cc2)oc2ccccc12 | inactive |
| O=C1c2ccccc2C(=O)N1C1CCCCC1 | inactive |
| Cc1cc(C)n2c(Nc3ccccc3)c(-c3ccc(C)o3)nc2n1 | inactive |
| O=C1CCc2cc(S(=O)(=O)Nc3ccc(-c4ccccc4)cc3)ccc2N1 | inactive |
| Cc1ccnc(NC(=O)c2ccc3c(c2)OCO3)c1 | 11.6 µM (active) |
| Cc1ccc(NS(=O)(=O)c2cccc(Cl)c2)cc1C | inactive |
| CNc1cccc(S(=O)(=O)N2CCN(S(=O)(=O)c3ccc4c(c3)OCCO4)CC2)c1 | inactive |
| Cc1ccc(NS(=O)(=O)c2ccc3c(c2)NC(=O)CO3)cc1C | inactive |
| Nc1ccc2nc(-c3ccccc3)sc2c1 | 11.6 µM (active) |
| O=C1CCc2cc(S(=O)(=O)Nc3cccc(-c4ccccc4)c3)ccc2N1 | inactive |
